# Screening data from PubChem.
# The sample as a whole holds a higher share of hits than the screen did.
# MgrA DNA FP: alters Staphylococcus aureus MgrA binding to DNA | fluorescence polarization | inhibition, % (concentration not given with the values) | 84,000 compounds, 0.13% hits | AID 602314; in the data active = inhibition above about 30%, passing the limit was not always enough;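 note: 0% = protein plus DNA without compound and 100% = DNA alone without protein; higher means less MgrA bound to DNA so lower polarization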
# * = called active by the depositor; + = active, no number.
SMILES,MgrA DNA FP
CCc1ccc2c(c1)c1nnc(SCC(=O)c3ccc(OC)cc3)nc1n2C,-1
O=C(c1ccccc1)c1ccc2nc(-c3ccco3)c(-c3ccco3)nc2c1,63*
Cc1cc(I)ccc1NC(=O)C(C(C)C)N1C(=O)c2ccccc2C1=O (stereo not given),-2
CC(C)c1ccc(NC(=O)CNS(=O)(=O)c2ccccc2)cc1,2
CCOC(=O)CCn1ccc(=O)[nH]c1=O,4
CC1CCN(c2nc(NCc3cccnc3)nc(N3CCOCC3)n2)CC1,0
COc1ccc(C(=O)CSc2nnc(-c3ccco3)c(-c3ccco3)n2)cc1,51*
C#CCN1C(=O)S/C(=C/c2cc(C)n(-c3cccc(I)c3)c2C)C1=O,1
Cc1cc(N2CCN(c3nc4cc(Cl)ccc4s3)CC2)c2ccccc2n1,2
O=C(NCCO)c1ccc2nc(-c3ccco3)c(-c3ccco3)nc2c1,36
Cc1ccc(-c2nn(-c3ccccc3)cc2/C=C2\SC(=S)N(CCCC(=O)O)C2=O)cc1,99*
COc1cc2c(cc1OC)C(c1ccc(N)cc1)NCC2 (stereo not given),0
CCOC(=O)CCc1c(CC(=O)OCC)c[nH]c1/C=N/O,61*
CC(=O)NC(=O)c1cc2ccccc2oc1=Nc1ccc(C(F)(F)F)cc1,0
CCOC(=O)c1c(NC(=O)Cc2ccc(Cl)cc2)sc(C(=O)Nc2cc(C(F)(F)F)ccc2Cl)c1C,0
COc1cc2c(cc1OC)[C@@H](Cc1ccc(O)cc1)N(C)CC2,-1
O=C1NC(=O)N(C2CCCCC2)C(=O)/C1=C\C=C\c1ccco1,5
Cc1cccnc1NC(=O)C(C)(C)C,-1
Cc1cc(C)n(-c2ccc(C(=O)O)cc2)n1,-1
O=C(Nc1ccccc1Cl)c1ccc2c(c1)C(=O)N(Cc1ccco1)C2=O,9
Cc1ccc(NC(=S)Nc2ccc3nc(-c4ccco4)c(-c4ccco4)nc3c2)cc1,80*
O=C(O)c1cc2c3c(c1)C1C=CCC1C(c1ccccc1)N3CC1CC=CC21 (stereo not given),49
CCOC(=O)CCc1n[nH]c(=O)[nH]c1=O,2
COC(=O)C1=C(C)N(c2ccc(N(C)C)cc2)C(C)=C(C(=O)OC)C1c1ccccc1,-1
O=C(COC(=O)c1sc2ccccc2c1Cl)c1ccccc1F,2
SMILES,MgrA DNA FP
O=C(/C=C/c1ccco1)OCc1c(Cl)cccc1Cl,0
Cc1cccc(C)c1NC(=O)CCN1CC(C)OC(C)C1 (stereo not given),-2
c1ccc(C2SCCN2c2ccccc2)cc1 (stereo not given),1
C=C(C)C1Cc2cc3ccc(=O)oc3cc2O1 (stereo not given),-3
Cc1ccc(C)n1C(CC(=O)O)c1ccc2c(c1)OCO2 (stereo not given),53*
Nc1cc[n+](CC(O)CO)cc1 (stereo not given),56*
CCOC(=O)c1cnn(C(=O)c2c(C)nc3ccccn23)c1N,-1
CCSc1ccc2c3c(cccc13)C(=O)N(NCCO)C2=O,4
CC(=O)Oc1ccccc1C(=O)N1C(C)CCCC1C (stereo not given),-4
COc1ccc2nc3c(nc2c1)-c1cccc2cccc-3c12,-1
Cc1ccnc(NC(=O)c2ccc3c(c2)C(=O)N(Cc2ccco2)C3=O)c1,30*
Clc1ccc(NCc2ccccc2)cc1,-7
CCN(CC)C(C)C(=O)Nc1c(C)cccc1C (stereo not given),0
CCn1c(SCC(=O)c2ccccc2)nnc1-c1ccco1,-1
CCN(CC)CCNc1nc2c(c(=O)n(C)c(=O)n2C)n1Cc1c(Cl)cccc1Cl,0
CSC1=C(C#N)C(=O)NC(c2ccc([N+](=O)[O-])cc2)S1 (stereo not given),9
O=C(O)C1Nc2ccccc2C2C=CCC12 (stereo not given),45
CCOC(=O)/C(C#N)=N\Nc1cc(C)cc(C)c1,4
COc1cc(C=Nc2nonc2NC(C)=O)ccc1OC(C)C,-1
O=C(O)C=Cc1ccc(O)c(O)c1,4
Cn1c(SCC(=O)c2ccc(F)cc2)nnc1-c1ccco1,-4
COc1cccc2c1C(=O)c1c(O)c3c(c(O)c1C2=O)C[C@@](O)(C(=O)CO)C[C@@H]3O[C@H]1C[C@H](N)[C@H](O)[C@H](C)O1,+
CCOc1c(OC)cc(C#N)cc1C(=O)O,-2
CCNC(=O)CSc1ccc(Cl)cc1,0
CNC(=S)N(Cc1ccc(OC)cc1OC)c1ccc(C(C)(C)C)cc1,-1
SMILES,MgrA DNA FP
Cc1cc(N)c2ccccc2[n+]1CCCCCCCCCC[n+]1c(C)cc(N)c2ccccc21,55*
CCOc1ccccc1C(=O)N(C)c1ccccc1,-1
COc1cccc(N2C(=O)/C(=C/C=C/c3ccco3)C(=O)NC2=S)c1,86*
Cc1ccc2c(c1C)NC(C(=O)O)C1CC=CC21 (stereo not given),64*
Cc1ccc(C)n1C(CC(=O)O)c1ccc(F)cc1 (stereo not given),31
O=C(CC1Nc2ccccc2NC1=O)Nc1ccccc1Cl (stereo not given),2
O=C(CSc1nnc(-c2ccoc2)c(-c2ccoc2)n1)c1ccc(-c2ccccc2)cc1,71*
O=C(c1ccc2c(c1)C(=O)N(Cc1ccco1)C2=O)N1CCOCC1,-2
CCOc1ccc2nc3c(=O)[nH]c(=O)[nH]c3nc2c1,43
N#Cc1c(-c2ccco2)cc(-c2ccccc2)[nH]c1=O,10
CN(C)CCCn1c(N)c2c3c(sc2nc1=O)COC(C)(C)C3,1
O=C1C=C(NC2CCCC2)CC(c2ccccc2)C1 (stereo not given),0
Cc1ccc(N2C(=O)NC(=O)/C(=C\c3ccc(-c4ccccc4C(=O)O)o3)C2=O)cc1,5
O=c1[nH]c2ccccc2c(O)c1-c1nc2ccccc2s1,9
CCOc1ccc(C(=O)CSc2nnc(-c3ccco3)c(-c3ccco3)n2)cc1NC(=O)CC,92*
COc1cccc2c1C(=O)c1c(O)c3c(c(O)c1C2=O)C[C@@](O)(C(C)=O)C[C@@H]3OC1CC(N)C(O)C(C)O1 (stereo not given in full),+
COc1ccc(C2CC(=O)C3=C(C2)NC(C)=C(C(=O)OCC(C)C)C3c2ccc(OC)c(OC)c2)cc1 (stereo not given),0
O=C(O)C1Nc2c(I)cccc2C2C=CCC12 (stereo not given),101*
Cc1nc2ccc(NC(=O)c3ccc(Br)cc3)cc2s1,1
CC(C)(C)c1cc(N=O)cc(C(C)(C)C)c1O,-3
Nc1ccc(C(O)C(O)CO)cc1 (stereo not given),-3
CS(=O)(=O)N/N=C/C=C/c1ccccc1,1
C=C(C)C1Cc2cc(/C=C/C(=O)O)c(O)cc2O1 (stereo not given),54*
CCO/C=C1\SC(=S)NC1=O,5
O=C(O)c1cc2c3c(c1)C1C=CCC1C(c1ccc(F)cc1)N3CC1CC=CC21 (stereo not given),46
SMILES,MgrA DNA FP
CN(C)c1ccc2c3c(cccc13)C(=O)N(c1nc3ccccc3[nH]1)C2=O,10
Clc1ccc(-c2ccn[nH]2)c(Cl)c1,1
NC(=O)c1cc(OCC(F)(F)F)ccc1OCC(F)(F)F,-3
c1ccc(CSc2nnnn2-c2ccccc2)cc1,11
Cc1ccc(N2COc3ccc(Cl)cc3C2)cc1,-3
CCC(C(=O)NC(C)c1ccc2c(c1)OCO2)c1ccccc1 (stereo not given),-3
